From PubChem BioAssay (NCI)
“And” between values parts separate entries of the source, which are not always exact repeats. Equal values may be shown once. About 83,000 compounds went through this panel and 20% of them were active in at least one assay; those are over-represented in the sample as a whole.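 For each line, cells grew in 96-well plates with the test compound present at a single concentration for 48 hours.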 The source made the active and inactive calls. The calls were made as follows: active = growth percent below 10; inactive = the rest.

Columns and labels:
Assay in all cases: NCI-60 one-dose screen, 48 h (100 = growth as untreated, 0 = no growth, -100 = all killed)
Settings in all cases: 10 µM unless noted
[1] = test system: HCT-15 colon
[2] = test system: HT29 colon
[3] = test system: SNB-75 CNS
[4] = test system: SNB-19 CNS
[5] = test system: U251 CNS
[6] = test system: PC-3 prostate
[7] = test system: SK-MEL-5 melanoma
[8] = test system: UACC-62 melanoma
[9] = test system: LOX IMVI melanoma
[10] = test system: SK-MEL-28 melanoma

With `CN(C)CCOc1ccc2c(c1)C(=O)/C(=C\c1ncc([N+](=O)[O-])n1C)C2` the growth [1] was -10.2% (active), the growth [2] was -32.6% (active) and the growth [3] was -86.6% (active). The growth [4] was -39.2% (active), the growth [5] was -14.4% (active) and the growth [6] was -11.2% (active). The growth [7] was -97.6% (active), the growth [8] was -59.7% (active) and the growth [9] was -41.9% (active). The growth [10] was -71.2% (active).
For `CC1SC(=S)N(c2ccc(Cl)cc2)C1=O` (stereo unspecified), the growth [1] was 96.5% (inactive) and 84.1% (inactive), the growth [2] was 105% (inactive) and 98.8% (inactive) and the growth [3] was 88.8% (inactive) and 83% (inactive). For the same compound, the growth [4] was 99.9% (inactive) and 104% (inactive), the growth [5] was 95.4% (inactive) and 93.6% (inactive) and the growth [6] was 97.7% (inactive) and 74.3% (inactive). The growth [8] was 82.5% (inactive) and 70.1% (inactive), the growth [9] was 85.9% (inactive) and 90.2% (inactive) and the growth [10] was 210% (inactive) and 104% (inactive).
`CCOC(=O)c1c(C)[nH]c(CO)c1C` was tested, and the growth [1] was 106% (inactive), the growth [2] was 96.4% (inactive) and the growth [3] was 101% (inactive). The growth [4] was 98.4% (inactive), the growth [5] was 99% (inactive) and the growth [6] was 98.1% (inactive). For the same compound, the growth [8] was 93.4% (inactive), the growth [9] was 101% (inactive) and the growth [10] was 103% (inactive).
With `O=C(O)c1ccc2c3c(ncnc13)-c1ccccc1C2=O` the growth [1] was 26.8% (inactive), the growth [2] was 59.2% (inactive) and the growth [3] was 20.2% (inactive). For the same compound, the growth [4] was 38.1% (inactive), the growth [5] was 60.6% (inactive) and the growth [6] was 55.5% (inactive). The growth [8] was 12.6% (inactive), the growth [9] was 21.5% (inactive) and the growth [10] was 29.8% (inactive).
With `CCN(CC)CCOc1ccc(-c2nc3cc(Cl)ccc3s2)cc1` the growth [1] was -71.9% (active), the growth [2] was -100% (active) and the growth [3] was -0.875% (active). The growth [4] was 40.7% (inactive), the growth [5] was -3.49% (active) and the growth [6] was 4.44% (active). The growth [8] was -86.9% (active), the growth [9] was -86.5% (active) and the growth [10] was -79.7% (active).
For `O=C1c2cccnc2-c2nccc3c2c1nc1cc(Br)ccc13`, the growth [1] was -49.5% (active) and -71.3% (active), the growth [2] was -35% (active) and -75.9% (active) and the growth [3] was 9.53% (active) and -98.7% (active). The growth [4] was -49.7% (active) and -79% (active), the growth [5] was -75% (active) and -97.8% (active) and the growth [6] was -43.2% (active) and -86.6% (active). For the same compound, the growth [7] was -97% (active) and -95.4% (active), the growth [8] was -95.1% (active) and -74.6% (active) and the growth [9] was -45.9% (active) and -71.1% (active). For the same compound, the growth [10] was -67.5% (active) and -74.4% (active).
In the case of `Oc1c(Cl)c2ccccc2c2ccccc12`, the growth [1] is reported as 112% (inactive), the growth [2] is reported as 103% (inactive) and the growth [3] is reported as 88.2% (inactive). For the same compound, the growth [4] was 99.1% (inactive), the growth [5] was 113% (inactive) and the growth [6] was 97.5% (inactive). For the same compound, the growth [7] was 101% (inactive), the growth [8] was 107% (inactive) and the growth [9] was 98% (inactive). The growth [10] was 108% (inactive).
`CCCCCCCCCCCCCCCCCCOP(=O)([O-])OC1CC[N+](C)(C)CC1` was tested, and the growth [1] was -50% (active) and -67.9% (active), the growth [2] was 2.35% (active) and -29.9% (active) and the growth [3] was 10.6% (inactive) and -41.7% (active). For the same compound, the growth [4] was -29.2% (active) and -65.1% (active), the growth [5] was -35.1% (active) and -68.1% (active) and the growth [6] was -50.8% (active) and -75.1% (active). The growth [8] was 25.3% (inactive) and 37.2% (inactive), the growth [9] was 11.4% (inactive) and -3.66% (active) and the growth [10] was 57.3% (inactive).
For `Cc1ccnc(NC(c2ccccc2)c2ccc3cccnc3c2O)c1` (stereo unspecified), the growth [1] was 27.9% (inactive), the growth [2] was 43.1% (inactive) and the growth [3] was 52.2% (inactive). The growth [4] was 40.3% (inactive), the growth [5] was 20.4% (inactive) and the growth [6] was 35.3% (inactive). For the same compound, the growth [8] was 26.3% (inactive), the growth [9] was 28.1% (inactive) and the growth [10] was 47% (inactive).
`CNC(=O)N/N=C/c1ccc([N+](=O)[O-])o1` was tested, and the growth [1] was 107% (inactive), the growth [2] was 102% (inactive) and the growth [3] was 114% (inactive). For the same compound, the growth [4] was 94.9% (inactive), the growth [5] was 96.9% (inactive) and the growth [6] was 92.7% (inactive). For the same compound, the growth [8] was 88.9% (inactive), the growth [9] was 89.1% (inactive) and the growth [10] was 111% (inactive).
`C1=C(c2ccccc2)C(c2ccc(OCCN3CCCCC3)cc2)Oc2ccccc21` (stereo unspecified) was tested, and the growth [1] was 23.2% (inactive), the growth [2] was 1.98% (active) and the growth [3] was 56.5% (inactive). For the same compound, the growth [4] was 53.7% (inactive), the growth [5] was 38.2% (inactive) and the growth [6] was 60.6% (inactive). For the same compound, the growth [8] was -41% (active), the growth [9] was -76.9% (active) and the growth [10] was -51.2% (active).
`O=C1NC(=O)/C(=C/C=C/c2ccccc2)S1` was tested, and the growth [1] was 54.1% (inactive), the growth [2] was 56.6% (inactive) and the growth [3] was 59.7% (inactive). The growth [4] was 28.3% (inactive), the growth [5] was 17.1% (inactive) and the growth [6] was 87.5% (inactive). The growth [8] was 1.33% (active), the growth [9] was 15.8% (inactive) and the growth [10] was 84.6% (inactive).
